Screens from PubChem.
Sampled rows, rich in hits. Any-hit rate of the full collection: about 14%.
Shiga toxin inh – Shiga toxin inhibition; Vero cells, Shiga toxin protein synthesis inhibition reporter; inhibition, % at 38.7 µM; 290,000 compounds, 9.2% hits; AID 2315; in the data active = inhibition mostly above about 28%, no sharp cut-off; inactive = mostly below about 43%
NS1 inh – inhibitors of influenza NS1 protein function. Potency, µM (doses to about 46.1 µM). 270,000 compounds, 0.4% hits. AID 2326; calls by dose curve; note: actives are rising curves; nearly all actives have a fitted effect of over 50% in size
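Read-out: OD600 growth recovery of NS1-expressing budding yeast. Cells grown overnight at 30C in -URA glucose medium, washed, resuspended and diluted 1:100 in 2% galactose assay medium, pH 6.0. Same strain lacking NS1 served as positive control.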
Giardia FBPA inh – inhibitors of Giardia lamblia fructose-1,6-bisphosphate aldolase; A8B2U2; purified Giardia FBPA; 290,000 compounds, 0.71% hits; Potency, µM (titrated, usually from 59.6 µM), most hits filed as inhibitors; note: nearly all actives have a fitted effect of over 55% in size
Target sequence (A8B2U2 whole entry, looked up): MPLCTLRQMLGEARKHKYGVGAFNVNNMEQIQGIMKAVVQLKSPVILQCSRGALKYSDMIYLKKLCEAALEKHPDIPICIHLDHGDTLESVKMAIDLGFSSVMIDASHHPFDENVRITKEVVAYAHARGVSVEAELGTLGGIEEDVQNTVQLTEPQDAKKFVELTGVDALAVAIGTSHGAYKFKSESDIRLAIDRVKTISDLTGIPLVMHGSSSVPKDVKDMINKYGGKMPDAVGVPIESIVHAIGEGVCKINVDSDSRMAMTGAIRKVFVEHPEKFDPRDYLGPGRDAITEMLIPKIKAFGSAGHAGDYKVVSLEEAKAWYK
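Giardia FBPA (40 nM reagent) was preincubated 10 min at RT with compound (up to 57.5 uM final), then substrate plus GAPDH/TPI/NAD/arsenate coupling system with diaphorase/resazurin was added; resorufin fluorescence (525/598 nm) was read after 20 min.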
Cycloheximide cs – affects cycloheximide protein synthesis inhibition readout, counter-screen. AID 2314. max response, %. 300,000 compounds, 12% hits. cell reporter, cycloheximide protein synthesis inhibition counterscreen; in the data active = max response mostly above about 13%, no sharp cut-off; inactive = mostly below about 14%; note: read at 38.3 µM for the half of the compounds with a filed dose
LmPK inh – blocks Leishmania mexicana pyruvate kinase activity; Potency, µM (top dose mostly 57.5 µM), usual class: inhibitors; Q27686; 290,000 compounds, 0.37% hits; AID 1721; purified LmPK, Kinase-Glo ATP luminescence, 1 h
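0.1 nM LmPK, 0.5 mM PEP, 0.1 mM ADP; 50 mM imidazole pH 7.2, 7 mM MgCl2, 50 mM KCl; 1 h RT. Kinase-Glo luminescence readout, normalized to no-enzyme (full inhibition) and uninhibited wells.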
Hits are given with their value; i = inactive; ? = inconclusive; nt = no result given; + = active, no number; [ ] = dose if it differs, or a comment. Unless noted, calls come from the whole dose curve; as a rule, active = well fitted curve in the direction sought with a large enough effect; inconclusive = small, poorly fitted or top-dose-only effect, or another doubt; inactive = no such curve, though single readings can be large; an effect the other way counts as inactive or inconclusive.

SMILES | Shiga toxin inh | NS1 inh | Giardia FBPA inh | Cycloheximide cs | LmPK inh
Cc1cc(-c2ccc(C)c(S(=O)(=O)N3CCN(c4ccccn4)CC3)c2)on1 | i | i | i | i | i
CC(=O)Nc1nc(C)cs1 | i | nt | i | i | i
COc1ccc(OCCNC(=O)c2ccc(C)cc2)cc1 | 56 | i | i | 29 | i
CCOC(=O)c1c(NC(=O)CN2CCN(C(=O)C3CCCO3)CC2)sc(C)c1C (stereo unspecified) | i | i | i | i | i
COc1ccc(/C=C/C(=O)c2c(O)c(OC)c3occc3c2OC)cc1 | i | i | i | 14.7 | i
Cc1ccccc1NC(=O)n1ncc2cc(Cl)ccc21 | i | i | i | 21 | i
Cc1csc(NC(=O)c2ccccc2)n1 | nt | i | i | 42.9 | i
CC(=O)Nc1ccc(NC(=O)c2c(C)nn(-c3ccccc3)c2Cl)cc1C | i | i | i | i | i
O=C(CN(Cc1ccc(Cl)cc1)C(=O)c1csnn1)NCc1ccc(F)cc1 | i | i | nt | i | i
O=C(Cc1ccccc1)OCC(=O)c1ccccc1 | i | i | nt | 30 | i
Cc1ccccc1C1CC(=O)Oc2ccc(O)cc21 (stereo unspecified) | i | nt | i | i | nt
Cc1ccc2c(C)c(C(=O)NCc3ccc(S(N)(=O)=O)cc3)oc2c1C | i | i | i | i | i
Cc1onc(-c2ccccc2)c1C(=O)Nc1ccc(S(=O)(=O)N2CCCC2)cc1 | i | i | i | 19 | i
COc1ccc(C(=O)CSc2nnc(CNC(=O)c3ccc(S(=O)(=O)N(C)C)cc3)o2)cc1 | i | i | i | i | i
Cc1ccc(N/N=C/c2c(O)n(-c3ccccc3)c(=O)[nH]c2=O)cc1 | i | nt | i | 22 | i
COc1ccc(CCNC(=O)NC23CC4CC(CC(C4)C2)C3)cc1 | i | i | i | i | i
COc1cccc(OCC(O)CNC2CCCC2)c1 (stereo unspecified) | i | i | ? | i | i
COCCNC(=O)C1CCN(C(=O)c2cc3sccc3n2Cc2ccc(F)cc2)CC1 | i | nt | i | i | i
Cc1cccc(C2=NN(c3ccccc3)[C@H](CO)[C@H]2C)c1 | + | nt | i | i | nt
CN(Cc1ccsc1)C(=O)CCc1nnc(CCCc2ccccc2)o1 | 124 | i | i | 47 | i
Cc1cccc(C)c1OCCn1c(CCNC(=O)C2CCCCC2)nc2ccccc21 | i | nt | nt | i | nt
CCN(Cc1ccccc1)C(=O)C1CCN(S(=O)(=O)c2ccc3c(c2)OCCO3)CC1 | i | i | nt | i | i
Oc1ccc(C(=S)N2CCCC2)cc1 | i | i | i | i | i
Cc1csc(NC(=O)CSc2ccccc2F)n1 | 84 | nt | i | 37 | i
O=C(Nc1ccon1)c1ccc(Cl)s1 | i | i | i | 15 | i
SMILES | Shiga toxin inh | NS1 inh | Giardia FBPA inh | Cycloheximide cs | LmPK inh
COc1ccc(-n2ncc3c(NCc4ccc5c(c4)OCO5)ncnc32)cc1 | 27 | i | i | 25 | i
N#Cc1cn(CCCOc2ccccc2)c2ccccc12 | i | i | i | 16.6 | i
O=C(CCC(=O)Nc1nnc(C2CCCCC2)s1)Nc1ccc(F)cc1 | i | i | i | i | i
Cc1ccc(NC(=O)CN2CCCCCC2)cc1[N+](=O)[O-] | 103 | nt | i | 42 | i
COC(=O)N1CCC2(CC1)CCN(c1ncccn1)CC2 | nt | nt | i | nt | nt
O=C(CC(SCCO)c1ccc2c(c1)OCO2)c1ccco1 (stereo unspecified) | 123 | i | i | 48 | ?
C=C1C(=O)O[C@@H]2[C@H]1CC[C@H](C)[C@]1(O)CCC(=O)[C@@]21C | i | i | i | 21 | i
Cc1ccc(NCC(=O)c2ccc([N+](=O)[O-])cc2)cc1 | 85 | nt | i | 43 | i
C=CCSc1n[nH]c(-c2ccc(OC)cc2)n1 | 116 | i | i | 61 | i
Cc1ccc(S(=O)(=O)CCC(=O)Nc2ccc3nc(C)sc3c2)cc1 | i | i | i | i | i
Cc1cc(CNC(=O)c2cccc(OC3CCN(S(=O)(=O)N(C)C)CC3)c2)on1 | 128 | i | nt | 64 | i
Cc1nn(-c2ccccc2)c(C)c1/C=N/O | i | i | i | 14 | i
Cc1cc(C(=O)N(C)C2CCCCC2)no1 | i | i | nt | i | i
CCOc1ccc(N2CC(C(=O)N3CCCC3)CC2=O)cc1 (stereo unspecified) | i | i | i | i | i
O=c1c(-c2ccc(O)cc2)coc2cc(OC3OC(CO)C(O)C(O)C3O)ccc12 (stereo unspecified) | 43 | i | i | 20 | i
CCOC(=O)C1CCN(C(=O)COC(=O)c2ccc(Br)o2)CC1 | i | i | i | i | i
COC(=O)[C@H](Cc1ccccc1)NC(=O)O[C@@H]1C(=O)c2ccc(OC)cc2O[C@H]1c1cccc(C(F)(F)F)c1 | nt | nt | i | nt | nt
O=C(Nc1ccc(F)cc1F)Nc1ccc(F)cc1F | 86 | i | i | 30 | i
COc1cc(CNc2ccc(N3CCOCC3)cc2)cc(Br)c1OC | i | i | i | i | i
C=C1CC[C@H](O)C/C1=C/C=C1\CCC[C@]2(C)[C@@H]([C@H](C)CC[C@@H](O)C(C)(C)O)CC[C@@H]12 | nt | nt | i | nt | nt
O=C(c1cc(-c2ccc(Cl)cc2)on1)N1CCCC1 | 89.8 | i | i | 37.3 | i
COc1ccc(CCN2CCCC(CN(C)C(=O)c3cc(C)oc3C)C2)cc1 (stereo unspecified) | 91 | i | i | 69 | i
CSc1nsc(SCC(=O)Nc2ccc(C(C)=O)cc2)n1 | 71.8 | i | i | 47.5 | i
CCOC(=O)C1CCN(Cc2nnnn2CCc2ccccc2)CC1 | i | i | i | 40.6 | i
Cc1ccc(C2NC(=O)c3ccccc3N2)s1 (stereo unspecified) | 48 | i | i | 30 | i
SMILES | Shiga toxin inh | NS1 inh | Giardia FBPA inh | Cycloheximide cs | LmPK inh
O=C(N/N=C/c1cccnc1)c1[nH]ncc1Br | 49.6 | i | i | 36.6 | 17.8µM
O=C(NCc1ccc(Cl)cc1)c1noc2c1CCCCC2 | 46.8 | i | i | 32.1 | i
Cc1ccc(NC(=O)c2ccc(S(=O)(=O)N3CCOCC3)cc2)cc1 | i | i | nt | 29 | i
Cc1ccc(NS(=O)(=O)c2ccc(C3CCCCC3)cc2)cc1 | i | i | i | i | i
N#Cc1nc(-c2ccco2)oc1NCc1ccco1 | i | i | i | i | i
Fc1cccc(Cl)c1C1Nc2cccc3cccc(c23)N1 | i | i | i | 24.0 | i
O=C(CCN1CCN(S(=O)(=O)c2cccc([N+](=O)[O-])c2)CC1)Nc1ccccc1F | i | i | nt | i | i
COc1ccccc1-c1cc(C(=O)N2CCCC2)no1 | 84 | i | i | 34 | i
N#CC(C#N)=C1C=CC=CN1/C(=C\c1ccccc1)C(=O)c1cccs1 | i | ? | i | 24 | i
